Screen size: about 2,300 compounds; about 1,400 (61%) were called active. Not shown: some 7% with an inconclusive outcome. How the calls were made is not given here. The set was probably picked from earlier hits. A selection follows. Potency and affinity values are given separately.

For this assay, the target named is FAD-linked sulfhydryl oxidase ALR (Homo sapiens) (UniProt P55789). The assay can be described thus: ALR-catalysed DTT oxidation blockers – biochemical, H2O2 detection, luminescence, cherry-pick, dose response (AID 493248). To be noted: purified ALR, H2O2 HRP-luminol luminescence; at 10 µM (top of the series).
Chain of FAD-linked sulfhydryl oxidase ALR (Homo sapiens) (P55789 whole entry, looked up): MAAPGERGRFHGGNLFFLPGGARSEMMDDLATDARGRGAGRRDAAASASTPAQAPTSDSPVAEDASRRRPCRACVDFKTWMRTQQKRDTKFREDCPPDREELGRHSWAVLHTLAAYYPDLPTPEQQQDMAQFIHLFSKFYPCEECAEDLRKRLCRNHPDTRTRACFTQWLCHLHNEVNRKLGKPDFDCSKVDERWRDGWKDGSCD
As for `CSc1nnc(-c2ccncc2)n1CCCN1CCCC1=O`, the activity change, negative = inhibition was determined as 69.3%.

In the case of `Cc1cc(C(=O)CN2C(=O)CCC2=O)c(C)n1Cc1ccccc1`, the activity change, negative = inhibition was -73.3%.

In the case of `N#CCC(=O)Nc1ccc(C(=O)NCCc2c[nH]c3ccccc23)cc1`, the activity change, negative = inhibition is -21.6%. With `CS(=O)(=O)N(CC(=O)NCc1ccccn1)Cc1ccc(Cl)cc1`, the activity change, negative = inhibition was 128%. As for `COC(=O)[C@@H](N)Cc1ccc(O)c(O)c1`, the activity change, negative = inhibition was -110%. Take `Cc1cccn2cc(CNc3ccccc3)nc12`: the activity change, negative = inhibition is -7.4%. For the compound `CC(=O)Nc1cccc(NC(=O)c2cccc(-c3ccc(O)cc3)c2)c1`, the activity change, negative = inhibition stood at 64.6%.

Turning to `Cc1cc(C)n2nc(C(=O)N/N=C/c3ccc(O)cc3)nc2n1`, the activity change, negative = inhibition is -107%.

`Nc1nnnn1/N=C/c1ccc(O)cc1`: the activity change, negative = inhibition is -84.1%. The result for `COc1cc(/C=N/N2C(=O)C3C4C=CC(CC4)C3C2=O)ccc1O` (configuration not stated) reads -104%; that for `S=c1[nH]nc(C2CCCCC2)n1/N=C/c1cccs1`, -12.9%. With `CC(=O)c1cc(CC=C(C)C)c(O)cc1O` the figure was 11.5%; with `Cc1cccc(C(=O)Nc2onc(C)c2C#N)c1`, -51.1%. With `O=C(Nc1nnc(-c2ccco2)o1)c1cccc(Cl)c1`, the activity change, negative = inhibition is -18.4%. For the compound `Cc1[nH]nc(-c2ccc(O)cc2O)c1-c1nc2ccccc2s1`, the activity change, negative = inhibition amounted to 368%. `CC(C)c1ccc(NC2CCCN(C(=O)CCN3CCCC3=O)C2)cc1` (configuration not stated): the activity change, negative = inhibition is -61%. For `COc1ccc(NC2CCCN(C(=O)Cn3ccc(C)n3)C2)cc1OC` (configuration not stated), the activity change, negative = inhibition was 108%. The result for `O=C(CCc1ccncc1)N1CCCC(Nc2ccc(F)c(F)c2)C1` (configuration not stated) reads -11.3%; that for `CC(C)N1C(=O)C2C(c3ccccc3O)NC(C)(C(=O)O)C2C1=O` (configuration not stated), 4.76%; that for `CCc1c(C(=O)NCc2cnn(C)c2)csc1C`, -7.16%.

As to `Cc1cccc(CSc2nn3c(=O)c(C)nnc3s2)c1`, the activity change, negative = inhibition is -99.2%. The result for `COc1ccc(NC(=O)CNS(=O)(=O)c2ccc3nc(C)sc3c2)c(OC)c1` reads -62.8%. The result for `Cc1ccc(CNC(=O)C(NS(=O)(=O)c2ccc3nc(C)sc3c2)C(C)C)cc1` (configuration not stated) reads 40.5%; that for `Cc1nc2ccc(S(=O)(=O)NC(C(=O)Nc3nccs3)C(C)C)cc2s1` (configuration not stated), -35.5%; that for `C/C(=N\NS(=O)(=O)c1ccc(Cl)cc1)c1ccc(O)cc1`, -79.4%. With `Cc1cc(NC(=O)Nc2cccc(C)c2C)no1` the figure was -49%; with `CC(=O)Nc1cccc(N=NN2CCCCC2)c1`, 26.8%. For `O=C(Nc1ccccc1N1CCCC1)c1cccnc1`, the activity change, negative = inhibition is -34.6%.

As to `CC(=O)Nc1ccc(S(=O)(=O)NNC(=O)c2cccc(Cl)c2)cc1`, the activity change, negative = inhibition was -37.6%. On to `Cc1cc(NC(=O)c2ccoc2C)ccc1Br`, for which the activity change, negative = inhibition was -11.3%.

`COc1ccc(S(=O)(=O)Nc2nc3ccccc3nc2Nc2cccc(C(=O)O)c2)cc1`: the activity change, negative = inhibition was -80.5%.

In the case of `CCc1nnc(NS(=O)(=O)c2ccc(NC(=O)OC)cc2)s1`, the activity change, negative = inhibition is -99.5%.

As for `Cc1nc2ccc(Br)cn2c1NC(C)(C)C`, the activity change, negative = inhibition was 15.9%. With `O=C1CSC(c2ccccc2)N1c1ccc([N+](=O)[O-])cc1` (configuration not stated) the figure was -50.9%. With `COc1ccc(C2SCC(=O)N2Cc2ccccc2)cc1` (configuration not stated) the figure was -33.1%. On to `Cc1noc(NS(=O)(=O)c2ccc(NC(=O)CCN3C(=O)c4ccccc4C3=O)cc2)c1C`, for which the activity change, negative = inhibition is -21.6%. With `O=C(O)CCCC(=O)N1CCN(c2nc(-c3ccccc3)c3ccccc3n2)CC1` the figure was -0.988%; with `COc1ccc(N=C2C(=O)Nc3ccccc32)cc1`, -24.8%; with `Cc1ccc(N(C(=O)c2cccs2)C2C=CS(=O)(=O)C2)cc1` (configuration not stated), -56.3%.

With `COc1ccc(Nc2nccc(-c3cccc(N)c3)n2)cc1`, the activity change, negative = inhibition was -11.7%. For `CC1CCC2(CC1)NC(=S)N(c1ccccc1)N2` (configuration not stated), the activity change, negative = inhibition is -28.1%. The result for `COC(=O)c1sccc1NC(=O)c1cc(C)on1` reads -8.04%. Take `Cc1nn(C)c(Nc2ccc(Br)cc2)c1Br`: the activity change, negative = inhibition was -46.2%. Consider `COc1ccc(N2CCN(c3ncccn3)CC2)cc1`, for which the activity change, negative = inhibition is -8.28%. The result for `Cn1c(CNc2ccc(O)cc2)nc2ccccc21` reads -101%. With `Cc1ccccc1NC(=O)CNc1ccccc1N1CCCCC1`, the activity change, negative = inhibition is -89.6%. With `COC(=O)c1c(NC(=O)CN2CCN(Cc3ccc4c(c3)OCO4)CC2)sc(C)c1C` the figure was -8.94%. As to `COc1ccc(S(=O)(=O)N2CCC(C(=O)Nc3ccccc3N3CCCC3)CC2)cc1OC`, the activity change, negative = inhibition was -28.9%.

As to `O=C(Nc1ccccc1N1CCCC1)c1cccc(F)c1`, the activity change, negative = inhibition was -3.33%.

`c1ccc2c(c1)CSc1ccccc1N2`: the activity change, negative = inhibition was -6.27%.

Turning to `CC1CN(C(=O)Nc2ccc3snnc3c2)c2ccccc21` (configuration not stated), the activity change, negative = inhibition is -13.6%. Turning to `CCCCCC(=O)N/N=C/c1ccc(N(C)C)cc1`, the activity change, negative = inhibition was -20.3%.

Turning to `CN(C)c1ccc(C=Nc2cnn(C)c2C(N)=O)cc1`, the activity change, negative = inhibition was -35.9%. In the case of `CN(C)c1ccc(/C=N/NC(=O)c2sccc2-n2cccc2)cc1`, the activity change, negative = inhibition is -99%. With `O=C(CNC(=O)c1ccccc1Br)N/N=C/c1ccc(O)cc1` the figure was -106%; with `CCn1c(NC(=O)c2ccc(C)cc2)c2ccccc2nc1=O`, -48.8%. Turning to `O=C1Oc2ccccc2C(=O)/C1=C\N1CCN(c2ccccc2)CC1`, the activity change, negative = inhibition was -15.7%. On to `O=Cc1c(Sc2ccccc2)nc2ccccn2c1=O`, for which the activity change, negative = inhibition is -18.4%. Consider `Cc1ccc(S(=O)(=O)Nc2c(O)ccc3ccccc23)cc1`, for which the activity change, negative = inhibition turned out to be 13.8%.

Consider `COc1ccc(OC)c(S(=O)(=O)Nc2cccc3c(O)cccc23)c1`, for which the activity change, negative = inhibition was found to be 31.7%. The result for `COc1ccc(C=O)cc1CSc1ccccn1` reads -11.6%; that for `COc1c(OC)c(O)c2c(=O)cc(-c3c(O)cccc3O)oc2c1OC`, 162%; that for `Cc1nc(-c2ccc([N+](=O)[O-])cc2)c(-c2ccccc2)o1`, 29.9%.

Consider `O=C(CC1C(=O)Nc2ccccc2N1CC(=O)N1CCCC1)Nc1ccc(Br)cc1` (configuration not stated), for which the activity change, negative = inhibition is -30%.

`CCN(CC)c1ccc2oc(=O)c(C)nc2c1`: the activity change, negative = inhibition was found to be 88.3%. Regarding `O=C(c1cc(C(=O)c2ccco2)cc(C(=O)c2ccco2)c1)c1ccco1`, the activity change, negative = inhibition is -7.08%.

`O=C(CCNc1cccc(Cl)c1)c1ccco1`: the activity change, negative = inhibition was -4.82%. With `COc1cc(NCCC(=O)c2cccs2)c(OC)cc1Cl` the figure was -89.7%; with `c1ccc2c3c([nH]c2c1)-c1[nH]ncc1CC3`, -82.4%; with `NC(=O)NC1CCCc2c1[nH]c1ccc(Cl)cc21` (configuration not stated), -12.4%.

In the case of `COc1ccc(-c2csc(NC(=O)[C@H](C)N3C(=O)C4CC=CCC4C3=O)n2)cc1OC` (some centres not stated), the activity change, negative = inhibition is -58.5%.

`COc1cc(/C=C2\SC(=Nc3ccccc3OC)NC2=O)ccc1O`: the activity change, negative = inhibition is -53.3%. Take `O=C(c1cccc(Cl)c1)C1CCCN(Cc2ccc(N3CCNC3=O)cc2)C1` (configuration not stated): the activity change, negative = inhibition is -1.51%.

Turning to `CCC(=O)N1CCN=C1SCc1cccc(F)c1`, the activity change, negative = inhibition is -25.9%. The result for `O=C(CN1C(=O)CSC1=O)N1CCCC(Nc2ccc(F)cc2)C1` (configuration not stated) reads -78.4%; that for `Cc1nc(N2CCN(C)CC2)c2cc(-c3ccccc3)sc2n1`, -4.2%. With `COc1cc(C(=O)O)c2c(c1C)OC(=O)c1c(C)cc(O)c(C=O)c1O2` the figure was -39.1%.
